In all, about 33,000 sequences were measured (“E-score (-0.5 to 0.5)”: median about -0.054, highest 2% from about 0.35 on). Shown is part of a subset that was picked to be rich in the highest values.

In this test the target is T1, Stb5 (UniProt P38699).
T1 sequence: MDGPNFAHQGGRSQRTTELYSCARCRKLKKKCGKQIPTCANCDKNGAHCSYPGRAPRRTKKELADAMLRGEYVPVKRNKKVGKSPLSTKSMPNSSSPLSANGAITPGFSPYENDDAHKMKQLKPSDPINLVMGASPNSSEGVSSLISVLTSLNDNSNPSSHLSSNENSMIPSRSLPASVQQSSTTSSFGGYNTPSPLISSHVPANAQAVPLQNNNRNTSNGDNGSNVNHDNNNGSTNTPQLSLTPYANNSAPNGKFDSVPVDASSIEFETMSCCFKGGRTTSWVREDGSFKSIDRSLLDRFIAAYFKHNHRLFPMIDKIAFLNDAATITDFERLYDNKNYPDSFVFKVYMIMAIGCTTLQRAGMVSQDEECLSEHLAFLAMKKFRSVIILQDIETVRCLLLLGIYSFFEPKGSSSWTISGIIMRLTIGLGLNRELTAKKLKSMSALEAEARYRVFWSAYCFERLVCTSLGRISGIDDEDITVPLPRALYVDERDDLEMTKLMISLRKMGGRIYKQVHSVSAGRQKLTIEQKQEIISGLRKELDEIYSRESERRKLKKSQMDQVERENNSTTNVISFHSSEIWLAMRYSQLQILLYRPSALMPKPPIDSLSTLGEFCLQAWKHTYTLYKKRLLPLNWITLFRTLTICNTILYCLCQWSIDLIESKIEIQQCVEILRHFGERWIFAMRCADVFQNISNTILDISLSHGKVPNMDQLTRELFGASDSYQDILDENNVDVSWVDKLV
The experiment in a line: PBM E-score (8-mer binding enrichment) (E-score (-0.5 to 0.5)); higher = stronger / more preferred TF binding. The settings on record: protein concentration: 200 nM; construct: GST-full length. An outline of the steps:
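Each ungapped eight-base word and its reverse complement, pooled, received an E-score from the Universal PBM Analysis Suite. Underlying scans, normalised with masliner, recorded fluorescent anti-GST bound to GST-tagged yeast transcription factors. These were applied at about 100-200 nM to universal all-10-mer Agilent arrays double-stranded by primer extension.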
Consider CGGTGTCA, for which the “PBM E-score” value was found to be 0.471.

Regarding GGTGTTTA, the “PBM E-score” value stood at 0.425.

As to AAACCGGC, the “PBM E-score” value was 0.268.

Take AGCACCGC: the “PBM E-score” value turned out to be 0.461.

As to AAGATCGC, the “PBM E-score” value turned out to be -0.0115.

Consider CCGACCCA, for which the “PBM E-score” value amounted to 0.369.

ATTGAAAT: the “PBM E-score” value is -0.0501.

As to ATCAAGGA, the “PBM E-score” value is -0.12.

TCGCGCAA: the “PBM E-score” value is -0.136.

Consider CGCCGTTA, for which the “PBM E-score” value amounted to 0.356.

CTTAAACC: the “PBM E-score” value was determined as -0.0424.

With TAGCAGCA, the “PBM E-score” value is -0.233.

Take AAGTACCC: the “PBM E-score” value is 0.0204.

Turning to CCGCCGGC, the “PBM E-score” value is 0.421.

CTAACGCC: the “PBM E-score” value was 0.316.

Take AATGGCAT: the “PBM E-score” value is 0.0389.

For AGTCCGAG, the “PBM E-score” value is 0.237.

For GTCCGACA, the “PBM E-score” value was 0.403.

As to CGGGACTC, the “PBM E-score” value worked out at 0.184.

For the sequence CGGTCTAA, the “PBM E-score” value came to 0.23.

Consider CCGCGCGA, for which the “PBM E-score” value is 0.168.

AAAATCCG: the “PBM E-score” value was determined as 0.345.

As to CCCCGCTA, the “PBM E-score” value is 0.399.

As for GCTAGTCC, the “PBM E-score” value was determined as 0.0729.

CGGCAATA: the “PBM E-score” value is 0.454.

Turning to CAACTCCG, the “PBM E-score” value worked out at 0.342.

Turning to CGCGGGAA, the “PBM E-score” value stood at 0.272.

CCTAACCC: the “PBM E-score” value is 0.0781.

Consider AAGACCAT, for which the “PBM E-score” value was -0.18.

As to CCAATATA, the “PBM E-score” value is -0.07.

Turning to ACGGCGTG, the “PBM E-score” value came out at 0.208.

With ACGCGCCT, the “PBM E-score” value is 0.013.

For ATGAAAAC, the “PBM E-score” value was 0.116.

With GCCCCCGC, the “PBM E-score” value was 0.256.

Regarding ATACCGTG, the “PBM E-score” value was 0.249.

Regarding ACCTTCAA, the “PBM E-score” value was found to be -0.0982.

On to AGTCTCCG, for which the “PBM E-score” value is 0.264.

As to AGCGGCAT, the “PBM E-score” value was determined as 0.401.

Regarding AAACCGAG, the “PBM E-score” value is -0.0377.

In the case of CCAGCCAG, the “PBM E-score” value was -0.223.

Consider ACGGTGCT, for which the “PBM E-score” value worked out at 0.409.

With ACGGAGCT, the “PBM E-score” value came to 0.373.

In the case of AGTCGGAA, the “PBM E-score” value is 0.221.

As to CTTTTATC, the “PBM E-score” value was 0.161.

In the case of GATGCAGC, the “PBM E-score” value is 0.0949.

With ATCACCGA, the “PBM E-score” value came to 0.433.

As to ATCACCAG, the “PBM E-score” value is -0.0626.

Take GCACTGGC: the “PBM E-score” value is -0.0607.

In the case of AGCATCGC, the “PBM E-score” value was 0.0104.

For ACATTAGC, the “PBM E-score” value is -0.083.

With GGTTGTAA, the “PBM E-score” value is 0.0915.

For the sequence CATGAACA, the “PBM E-score” value is -0.0519.

Take ATATCCCG: the “PBM E-score” value worked out at 0.275.

As for ATCGGTGC, the “PBM E-score” value came to 0.324.

GAAGCCAC: the “PBM E-score” value was found to be 0.0166.

Take TTTCAAAA: the “PBM E-score” value was -0.0616.

For the sequence AGACCAGC, the “PBM E-score” value is -0.285.

Consider CTATGTCC, for which the “PBM E-score” value stood at 0.232.

ACCGACCC: the “PBM E-score” value was 0.361.

Regarding AGCCGGCG, the “PBM E-score” value is 0.248.

AAGTCGGT: the “PBM E-score” value was 0.324.

Take CTATCCGC: the “PBM E-score” value is 0.0573.

On to ATACCGAA, for which the “PBM E-score” value is 0.242.

Consider GGGTTCTA, for which the “PBM E-score” value amounted to 0.162.

As to AAGGCTTG, the “PBM E-score” value is -0.305.

Take AAGAAGTA: the “PBM E-score” value is -0.102.

Take CCGTCGGC: the “PBM E-score” value came to 0.377.

With ATCCGCTG, the “PBM E-score” value was determined as 0.189.

As to GACCGCTA, the “PBM E-score” value is 0.359.

Turning to AGCACGAC, the “PBM E-score” value came out at -0.2.

Consider GAATCCGC, for which the “PBM E-score” value is 0.0516.

Regarding CATCTAGG, the “PBM E-score” value is -0.139.

Turning to CATTGAGC, the “PBM E-score” value worked out at -0.032.

ATAAAAGA: the “PBM E-score” value came out at 0.0611.

As to TAACAGTA, the “PBM E-score” value is -0.227.

ACACCGGG: the “PBM E-score” value amounted to 0.417.

For the sequence AGTACCGC, the “PBM E-score” value was 0.435.

On to ACGGAGAC, for which the “PBM E-score” value is 0.272.

For the sequence AAAAGCCT, the “PBM E-score” value turned out to be -0.122.

With CAAACACC, the “PBM E-score” value came to 0.352.

On to CGGCGATA, for which the “PBM E-score” value stood at 0.463.

With CTGACCGA, the “PBM E-score” value came out at -0.0342.

As to CAATTAAA, the “PBM E-score” value is -0.00358.

As to CACACCTC, the “PBM E-score” value is -0.0997.

On to CCGGTGTC, for which the “PBM E-score” value was determined as 0.408.

As to ACCGGCAT, the “PBM E-score” value was 0.337.

On to GAGGTATC, for which the “PBM E-score” value was -0.0164.

Take GCACCGTA: the “PBM E-score” value is 0.248.

With AACCGGTC, the “PBM E-score” value worked out at 0.272.

As to GAATAAGA, the “PBM E-score” value is 0.0303.

As for TAGAACAA, the “PBM E-score” value turned out to be -0.15.

Turning to AGCGACGG, the “PBM E-score” value turned out to be 0.245.

GTCCCATA: the “PBM E-score” value is -0.0984.

Take CTGTCCGA: the “PBM E-score” value came out at 0.201.

On to AACCGACA, for which the “PBM E-score” value was 0.181.

As for AACCTTGC, the “PBM E-score” value worked out at -0.0575.

Consider ATCAAACA, for which the “PBM E-score” value was -0.234.

With AGGACTTC, the “PBM E-score” value was -0.196.

Take CGGATTAA: the “PBM E-score” value is 0.231.

As to CCGCGGTA, the “PBM E-score” value came out at 0.399.

Turning to AAAACGTC, the “PBM E-score” value came out at -0.179.

As to CGCCCGAC, the “PBM E-score” value stood at 0.33.

In the case of ATGGTTCG, the “PBM E-score” value is -0.0398.

Regarding CCAATTCA, the “PBM E-score” value worked out at -0.261.

Take CGCGGTAA: the “PBM E-score” value was 0.343.

For the sequence GAAGGTCA, the “PBM E-score” value was -0.15.

For the sequence CACTGCAA, the “PBM E-score” value was -0.139.

Turning to ATCTCATA, the “PBM E-score” value stood at -0.186.

Turning to ATGAAAGG, the “PBM E-score” value was 0.0036.

Turning to CCTGAAGG, the “PBM E-score” value is -0.14.

With AAACTGAT, the “PBM E-score” value is -0.104.

For the sequence AGCTACAG, the “PBM E-score” value is -0.215.

On to CTCCGCCC, for which the “PBM E-score” value was 0.397.
